Laboratory results taken from PubChem BioAssay (EPA / NIEHS).
Results filed as inconclusive are left out. Active and inactive are the calls of the source. How the source made its calls: active means hit-call score of the fitted dose curve at least 0.9, where 1 is the maximum; inconclusive means response in the unintended direction; inactive means score below 0.9.

Assay: STM_H9_NormalizedViability: Cytotoxicity Assessment at 120 hours in the Stemina devTOX quickPredict H9 human embryonic stem cell (hESC)-based Assay (AID 2283784)
Description: STM_H9_viability utilizes undifferentiated H9 cells to measure cell viability.STM_H9_NormalizedViability is a component calculated in the STM_H9_viability assay. It measures cell viability using background corrected relative fluorescence units (RFU) value from the CellTiterFluor Assay normalized to the value of the 0.1% DMSO neutral control treatment (by 96-well plate)Data from the assay component STM_H9_Viability was analyzed at the assay endpoint STM_H9_Viability_Norm in the positive analysis fitting direction relative to DMSO as the negative control and baseline of activity. Using a type of viability reporter, loss-of-signal activity can be used to understand viability.
H9 hESCs maintained in a pluripotent state were exposed to test compound for 72h with chemical replenishment with media replacement every 24h. Cell-conditioned media from the final 24-h treatment period was collected for analysis of the targeted biomarker, and cell viability of the corresponding cell layer was assessed. The chemical library was tested in blinded fashion. Each test plate included 1uM Methotrexate (MTX; Selleck Chemicals, Houston, Texas) as a positive reference, 5 nM MTX as a negative reference, 0.1% DMSO as the neutral (vehicle) control, and sample-level media blanks.H9 cell-conditioned media from the final 24-h treatment period was collected for analysis of the targeted biomarker and cell viability was measured from the corresponding cell layer. Cell viability was measured using the CellTiter-Fluor assay (Promega, Madison, Wisconsin) based on proteolytic cleavage of a substrate to fluorescent signal proportional to the number of living cells. The cell viability Relative Fluorescence Unit (RFU) was background corrected and normalized to mean RFU of the neutral control (0.1% DMSO). The collected H9-cell-conditioned media samples were processed for targeted biomarker analysis as described (Palmer et al., 2013). Briefly, spent media samples were deproteinized (40% acetonitrile) and processed for UPLC-HRMS. Data acquisition was performed using 4 separate UPLC-HRMS systems, consisting of an Agilent 1290 Infinity LC system (Agilent Technologies) interfaced with an Agilent high-resolution mass spectrometer (models G6520A, G6520B, G6530A, and G6224A). A Waters Acquity UPLC BEH Amide column (2.1mm x 50mm, 1.7lm particle size; Waters, Milford, Massachusetts) maintained at 40C was applied for separation of metabolites using a 6.5min solvent gradient with 0.1% formic acid in water and 0.1% formic acid in acetonitrile (1.0ml/min flow rate). Data were acquired using MassHunter Acquisition software (version B 04.00, Agilent Technologies). The extracted ion chromatogram (EIC) areas for ORN, CYSS, and their respective spike-in C13-standards were determined using the Agilent MassHunter Quantitative Analysis software, version B.05.00 or newer (Agilent Technologies), and data were normalized as described in Palmer et al. (2017).

| SMILES | outcome | AC50 |
| --- | --- | --- |
| CC(=O)N1CCN(c2ccc(OC[C@H]3CO[C@](Cn4ccnc4)(c4ccc(Cl)cc4Cl)O3)cc2)CC1 | inactive |  |
| CCOC(=O)O[C@H](C)OC(=O)c1ccc2c(c1)cc(C(=O)NC1CCN(C(C)C)CC1)n2Cc1cc(-c2ccc(Cl)s2)on1 | inactive |  |
| Cc1cn([C@H]2C[C@H](N=[N+]=[N-])[C@@H](CO)O2)c(=O)[nH]c1=O | inactive |  |
| O=c1c(-c2ccc(O)cc2)coc2cc(O)cc(O)c12 |  | 83.2 µM (active) |
| CC(C)(C)c1cc(/C=C2\SC(N)=NC2=O)cc(C(C)(C)C)c1O | inactive |  |
| Clc1cc(Cl)c2c(c1)N=C1CCCCCN1C2 | inactive |  |
| CN1C(=O)N(c2ccccc2Br)Cc2cnc(Nc3ccc4c(c3)OCC(CO)O4)nc21 (centres undefined) |  | 1.81 µM (active) |
| CCCCCCCCN(C)CCCCCCCC | inactive |  |
| CN(C)C(=O)C1(N2CCCCC2)CCN(CC[C@@]2(c3ccc(Cl)c(Cl)c3)CN(C(=O)c3ccccc3)CCO2)CC1 |  | 9.2 µM (active) |
| CN1C(=O)CC[C@H]1c1cccnc1 | inactive |  |
| NC(=O)c1nc(-c2cccc(-c3cc(F)ccc3OCC(F)(F)C(F)(F)F)c2)n[nH]1 |  | 0.683 µM (active) |
| O=C(Nc1ccc(Cl)cc1)Nc1ccc(Cl)c(Cl)c1 | inactive |  |
| COc1cc(C(=O)NC2CCN(C)CC2)ccc1Nc1ncc2c(n1)N(C1CCCC1)CC(F)(F)C(=O)N2C |  | 0.0449 µM (active) |
| CCCCCCCCCCCC[N+](C)(C)C |  | 8.63 µM (active) |
| CO[C@H]1/C=C/O[C@@]2(C)Oc3c(C)c(O)c4c(O)c(c(/C=N/N5CCN(C)CC5)c(O)c4c3C2=O)NC(=O)/C(C)=C\C=C\[C@H](C)[C@H](O)[C@@H](C)[C@@H](O)[C@@H](C)[C@H](OC(C)=O)[C@@H]1C | inactive |  |
| CN(C[C@@H](CC[N+]12CCC(C3CCCCC3)(CC1)CC2)c1ccc(Cl)c(Cl)c1)C(=O)c1cc(C(F)(F)F)cc(C(F)(F)F)c1 |  | 16.4 µM (active) |
| CCCCOC(=O)c1ccc(O)cc1 | inactive |  |
| CN(C)c1ccc(C(=C2C=CC(=[N+](C)C)C=C2)c2ccc(N(C)C)cc2)cc1 |  | 0.767 µM (active) |
| COc1ccc2cc(S(=O)(=O)N[C@H](CC(=O)N[C@H](Cc3ccc(CN4[C@H](C)CCC[C@@H]4C)cc3)C(=O)N(C)C(C)C)c3ccc4c(c3)OCO4)ccc2c1 |  | 18.9 µM (active) |
| COc1cccc([C@H](O)C2CCN(CCc3ccc(F)cc3)CC2)c1OC | inactive |  |
| CCCCCCCCOC(=O)c1cc(O)c(O)c(O)c1 |  | 2.44 µM (active) |
| Cc1c2ccccc2c(C)c2c1ccc1ccccc12 | inactive |  |
| CC(C)(c1cc(Br)c(O)c(Br)c1)c1cc(Br)c(O)c(Br)c1 | inactive |  |
| OCCO | inactive |  |
